Screening results: PubChem, National Center for Advancing Translational Sciences (NCATS)
USP2a inh – blocks human ubiquitin-specific protease USP2a; USP2 core, Ub-CHOP2 coupled fluorogenic reporter, 485/531; Potency, µM (series often up to 38.3 µM), hits mostly inhibitors; actives 0.01% (n = 330,000); O75604
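USP2 core (10nM final) preincubated 30min RT with compound in 20mM Tris-HCl pH 8.0, 2mM CaCl2, 2mM beta-mercaptoethanol, 0.05% CHAPS; 25nM Ub-CHOP2 plus 25nM reporter substrate added, fluorescence (Ex485/Em531) read after 60min.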
Coupling enz – counter-screen for Giardia aldolase inhibitors: coupling enzyme system; coupling enzyme system counterscreen, AmpLite Red fluorescence; activity change, negative = inhibition, % at 58.2 µM, hits read low; actives 0.67% (n = 290,000); in the data active = activity change below about -30%
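Compounds tested against the coupling enzymes alone at 57.5 uM final; readout was AmpLite Red fluorescence (525/598 nm) after 20 min at RT.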
PLK1 PBD block – inhibitors of human PLK1 polo-box domain binding | P53350 | Potency, µM, usual class: inhibitors | actives 2.8% (n = 360,000) | Plk1 PBD binding of FITC phosphopeptide, fluorescence polarization; note: series mostly up to about 57 µM; nearly all actives have a fitted effect of over 65% in size
VDR inhibitor – inhibitors of human vitamin D receptor; actives 0.93% (n = 400,000); P11473; AID 504847; Potency, µM, most hits filed as inhibitors; VDR-SRC2-3 peptide fluorescence polarization, 2 h
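Fluorescence polarization assay measuring small-molecule disruption of VDR binding to the coregulator peptide SRC2-3. Compounds were pin-transferred (23 nl) into the reagent mix and incubated 2 h at room temperature before reading.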
GALK inh – blocks human galactokinase activity; actives 0.007% (n = 270,000); Potency, µM (top dose mostly 57.5 µM), usual class: inhibitors; P51570; Purified GALK, Kinase-Glo residual ATP luminescence
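Galactose (100 uM) and ATP (35 uM) were turned over by 5 nM GALK for 1 h at RT. Kinase-Glo Plus then converted the remaining ATP into a luminescent signal.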
USP1-UAF1 inh – inhibitors of human USP1/UAF1 deubiquitinase; O94782; recombinant USP1/UAF1, Ub-Rhodamine cleavage fluorescence; Potency, µM (titrated, usually from 57.1 µM), hits mostly inhibitors; actives 0.23% (n = 390,000); AID 743255; note: nearly all actives have a fitted effect of over 60% in size
Target sequence (O94782 whole entry, looked up): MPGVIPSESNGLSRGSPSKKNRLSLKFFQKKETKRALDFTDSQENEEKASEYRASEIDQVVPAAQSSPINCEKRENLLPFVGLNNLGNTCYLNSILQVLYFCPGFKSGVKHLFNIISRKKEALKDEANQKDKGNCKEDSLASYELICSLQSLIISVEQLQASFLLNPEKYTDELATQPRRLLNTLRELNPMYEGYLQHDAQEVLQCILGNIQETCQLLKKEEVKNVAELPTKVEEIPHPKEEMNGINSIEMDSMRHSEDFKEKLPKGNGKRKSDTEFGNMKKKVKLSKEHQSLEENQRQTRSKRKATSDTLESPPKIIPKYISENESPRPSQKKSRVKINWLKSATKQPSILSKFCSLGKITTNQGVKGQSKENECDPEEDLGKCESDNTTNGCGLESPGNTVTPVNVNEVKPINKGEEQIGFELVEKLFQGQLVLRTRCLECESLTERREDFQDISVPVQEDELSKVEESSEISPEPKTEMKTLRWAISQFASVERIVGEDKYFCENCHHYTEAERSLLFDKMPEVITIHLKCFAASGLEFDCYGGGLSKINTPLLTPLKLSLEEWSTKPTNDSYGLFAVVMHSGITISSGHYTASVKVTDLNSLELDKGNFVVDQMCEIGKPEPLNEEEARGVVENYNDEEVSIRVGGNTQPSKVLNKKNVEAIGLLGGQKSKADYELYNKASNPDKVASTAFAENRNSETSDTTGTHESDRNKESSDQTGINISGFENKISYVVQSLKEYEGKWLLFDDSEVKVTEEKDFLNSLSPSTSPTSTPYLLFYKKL
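High-throughput fluorogenic screen: 1nM USP1/UAF1 complex, Ub-Rho substrate 150nM final, 50mM HEPES pH 7.8 with 0.5mM EDTA, 0.1 mg/ml BSA, 1mM TCEP and 0.01% Tween-20.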
USP1-UAF1 confirm – blocks human USP1/UAF1 cleavage of Ub-Rhodamine; Potency, µM (highest dose often 56.8 µM), hits mostly inhibitors; actives 50% (n = 50); shares compounds with VDR inhibitor; Ub-Rhodamine cleavage, fluorescence kinetic read
VDR inh confirm – confirmation of human vitamin D receptor inhibitors; shares compounds with VDR inhibitor; VDR-coactivator inhibition assay, qHTS confirmation; Potency, µM, most hits filed as inhibitors; actives 89% (n = 840); AID 602199
VDR FP fluor – VDR (human) coactivator binding inhibition, fluorescein polarization | shares compounds with VDR inhibitor | VDR-coactivator binding, fluorescein fluorescence polarization | Potency, µM (highest dose often 57.1 µM), usual class: inhibitors | actives 48% (n = 840)
VDR bla – inhibits human VDR in beta-lactamase reporter cells; Potency, µM (series often up to 46.1 µM), actives largely listed as inhibitors; shares compounds with VDR inhibitor; actives 23% (n = 840); AID 602202; VDR beta-lactamase reporter cells, FRET ratio; cells co-treated with VDR agonist LG190178
VDR viability – cell toxicity, VDR inhibitor hit counter-screen | Potency, µM (top dose mostly 48.3 µM), hits mostly cytotoxic | shares compounds with VDR inhibitor | AID 602204 | cytotoxicity counter-screen, cell viability, qHTS | actives 18% (n = 840); note: nearly all actives have a fitted effect of over 75% in size
TbPYK inh – confirmation of Trypanosoma brucei pyruvate kinase inhibitors; AID 720569; actives 67% (n = 890); Potency, µM (doses to about 76.9 µM), hits mostly inhibitors; shares compounds with PLK1 PBD block; recombinant TbPYK, Kinase-Glo ATP luminescence; note: nearly all actives have a fitted effect of over 70% in size
TbPYK ADP-Glo – orthogonal confirmation of Trypanosoma brucei pyruvate kinase inhibitors; actives 62% (n = 890); AID 720584; recombinant TbPYK, ADP-Glo luminescence, 60 min; shares compounds with PLK1 PBD block; Potency, µM (series often up to 76.9 µM), most hits filed as inhibitors; note: nearly all actives have a fitted effect of over 75% in size
Large screens that a line does not name were inactive (follow-up assays come after a bar, where shown). Only some compounds are listed: those with a hit (about 3.2% of all), similar ones and a draw of the others. Unless noted, calls come from the whole dose curve; as a rule, active = well fitted curve in the direction sought with a large enough effect; inconclusive = small, poorly fitted or top-dose-only effect, or another doubt; inactive = no such curve, though single readings can be large; an effect the other way counts as inactive or inconclusive.

O=[N+]([O-])c1ccc(Sc2nc3ccccc3o2)c([N+](=O)[O-])c1	PLK1 PBD block 5.32µM, VDR inhibitor 25.1µM | VDR inh confirm 18.9 | VDR FP fluor 14.1µM | VDR bla inconclusive | VDR viability inconclusive
C=C1C([C@@H](O)C[C@H](C)C2O[C@@]3(CCCCO3)CC[C@H]2C)OC2CC[C@@]3(CC[C@@H](/C=C/[C@@H](C)C4CC(C)=C[C@]5(O4)O[C@H](C[C@@](C)(O)C(=O)O)CCC5O)O3)OC2[C@@H]1O (some centres undefined)	none (no result: USP2a inh, Coupling enz, PLK1 PBD block, GALK inh, USP1-UAF1 inh)
CC(C)Nc1ccc(Nc2ccccc2)cc1	PLK1 PBD block inconclusive, VDR inhibitor 39.8µM (no result: Coupling enz, GALK inh) | VDR inh confirm inconclusive | VDR FP fluor 7.08µM | VDR bla inconclusive | VDR viability inconclusive | TbPYK inh 5.01µM | TbPYK ADP-Glo 15.8µM
CN1C(=O)NC(=O)/C(=C/c2ccc([N+](=O)[O-])s2)C1=O	PLK1 PBD block 2.67µM, VDR inhibitor 44.7µM, USP1-UAF1 inh 25.1µM | VDR inh confirm 8.44 | VDR FP fluor inconclusive | VDR bla inactive | VDR viability inconclusive | TbPYK inh 5.01µM | TbPYK ADP-Glo 11.2µM
COc1ccc(OC)c(-n2c(O)c(C=NCc3ccc4c(c3)OCO4)c(=O)[nH]c2=O)c1	none
CN(C)c1ccc(C=C2C(=O)NC(=S)NC2=O)cc1[N+](=O)[O-]	PLK1 PBD block 3.77µM, VDR inhibitor 22.4µM | VDR inh confirm 13.4 | VDR FP fluor 10µM | VDR bla inactive | VDR viability inactive | TbPYK inh 4.47µM | TbPYK ADP-Glo 14.1µM
COc1ccc(C(=O)/C=C2/C(=O)Nc3ccccc32)c(OC)c1	PLK1 PBD block inconclusive, VDR inhibitor 35.5µM | VDR inh confirm 21.2 | VDR FP fluor inconclusive | VDR bla inconclusive | VDR viability 12.6µM
FC(F)(F)c1ccc2c(c1)N(CCCN1CCN(CCCl)CC1)c1ccccc1S2	USP2a inh inconclusive
CN1C(=O)C(=Cc2ccc(N(C)C)c([N+](=O)[O-])c2)C(=O)N(C)C1=O	none (no result: PLK1 PBD block, VDR inhibitor, USP1-UAF1 inh)
OCCN1CCN(CCCN2c3ccccc3Sc3ccc(C(F)(F)F)cc32)CC1	none | USP1-UAF1 confirm inconclusive
CC(C)CCOP(N)(=O)Oc1ccccc1 (centres undefined)	none (no result: GALK inh)
O=C1NC(=S)NC(=O)C1=Cc1ccc(Br)s1	PLK1 PBD block 2.12µM, VDR inhibitor 22.4µM | VDR inh confirm 4.23 | VDR FP fluor inconclusive | VDR bla inconclusive | VDR viability inconclusive | TbPYK inh 10µM | TbPYK ADP-Glo 15.8µM
Oc1ccc(Cl)cc1CN1CCN(Cc2ccccc2)CC1	none
CCOc1cc(C=C2C(=O)NC(=O)NC2=O)cc([N+](=O)[O-])c1O	none (no result: PLK1 PBD block, VDR inhibitor, USP1-UAF1 inh)
O=C1NCN(c2ccccc2)C12CCN(C(c1cccs1)c1nnnn1-c1ccc3c(c1)OCCO3)CC2 (centres undefined)	none (no result: USP2a inh, Coupling enz, VDR inhibitor, GALK inh, USP1-UAF1 inh)
Cc1ccc(NP(=O)(Oc2ccccc2F)Oc2ccccc2F)cc1	none
O=C(O)c1ccccc1-c1ccc(C=C2C(=O)N(c3ccccc3)C(=S)N(c3ccccc3)C2=O)o1	PLK1 PBD block 2.67µM, VDR inhibitor 15.8µM | VDR inh confirm 3.77 | VDR FP fluor inconclusive | VDR bla inactive | VDR viability inactive | TbPYK inh 31.6µM | TbPYK ADP-Glo 39.8µM
COC(=O)COc1ccc(/C=C2\C(=O)NC(=S)N(c3ccc(C)cc3)C2=O)cc1OC	PLK1 PBD block 8.44µM, VDR inhibitor 25.1µM | VDR inh confirm 6.7 | VDR FP fluor inconclusive | VDR bla inactive | VDR viability inactive | TbPYK inh inconclusive | TbPYK ADP-Glo inconclusive
CCOc1ccc(N2C(=O)NC(=O)/C(=C\c3ccccc3[N+](=O)[O-])C2=O)cc1	PLK1 PBD block 9.47µM, VDR inhibitor 31.6µM | VDR inh confirm 9.47 | VDR FP fluor inconclusive | VDR bla inactive | VDR viability inactive
C=C1C(O)[C@@H]2O[C@]3(CC[C@H](/C=C/C(C)[C@@H]4CC(C)=CC5(O[C@H](C[C@@](C)(O)C(=O)O)CCC5O)O4)O3)CC[C@H]2O[C@@H]1C(O)CC(C)[C@H]1OC2(CCCCO2)CCC1C (some centres undefined)	none (no result: Coupling enz, GALK inh)
CN1C(=O)N(C)C(=O)C2(Sc3ccccc3C2=O)C1=O	PLK1 PBD block 5.32µM, VDR inhibitor 35.5µM | VDR inh confirm 3.36 | VDR FP fluor 3.55µM | VDR bla inactive | VDR viability inactive | TbPYK inh 5.01µM | TbPYK ADP-Glo inconclusive
COc1ccc(/C=C/c2nc3ccccc3c(=O)n2-c2ccc(C)cc2)cc1O	none (no result: USP2a inh, Coupling enz, PLK1 PBD block, GALK inh)
CC(=O)c1ccccc1NC(=O)C1C2CCC(O2)C1C(=O)O (centres undefined)	none (no result: PLK1 PBD block, VDR inhibitor, USP1-UAF1 inh)
COc1ccc(-n2c(O)c(/C=C3\C=Nc4ccc(Br)cc43)c(=O)[nH]c2=O)c(OC)c1	PLK1 PBD block 2.12µM, VDR inhibitor 50.1µM, USP1-UAF1 inh inconclusive | VDR inh confirm 16.8 | VDR FP fluor inconclusive | VDR bla inconclusive | VDR viability inconclusive
CCC1(c2ccccc2)C(=O)N(C)C(=O)N(C)C1=O	none (no result: USP2a inh)
O=C1NC(=O)C(CCc2ccncc2)(Cc2ccc3c(c2)OCO3)C(=O)N1CCc1ccccc1 (centres undefined)	none
CCc1ccccc1N1C(=O)/C(=C/c2ccc(N3CCN(C)CC3)o2)C(=O)NC1=S	USP2a inh inconclusive, USP1-UAF1 inh inconclusive
